For 30 compounds, INHIBITION results are on record in ChEMBL document CHEMBL4513216, “Probing the Open Global Health Chemical Diversity Library for Multistage-Active Starting Points for Next-Generation Antimalarials” (ACS Infect Dis, 2020).

About 8,600 (12%) of roughly 69,000 compounds showed an effect of 50% or more. Only a selection was taken, and strong results are over-represented in it overall.

The subject of this assay is Plasmodium berghei. The assay can be described thus: Screen against P. berghei liver stage (PbLuc), transformed with Luciferase, at 10uM. The assay is classed as functional, HepG2. The settings on record: tested at 10 uM.
Consider `Cc1cnc(CN2CCN(c3ccnc(-c4ccccc4)n3)CC2)cn1`, for which the INHIBITION came to 47.2%.

As to `CCc1nc(CNC(C)c2cccc(N3CCCC3=O)c2)cs1` (stereo not given), the INHIBITION was 10.8%.

As for `Cc1nnc(C(C)NCC2(c3ccc(Cl)cc3)CCCC2)o1` (stereo not given), the INHIBITION turned out to be 18.2%.

Take `Cc1cncc(C(=O)N2CCCC(O)(CO)C2)c1` (stereo not given): the INHIBITION was found to be 15.1%.

As for `Cn1cc(C(=O)N2CCOc3ccccc32)ccc1=O`, the INHIBITION came out at 51.8%.

With `Cc1ccc(-c2ccc(C(=O)NCCS(N)(=O)=O)c(F)c2)cc1`, the INHIBITION is reported as 55.4%.

As for `Cc1occc1C(=O)N1Cc2nccn2CC(CN2CCOCC2)C1` (stereo not given), the INHIBITION turned out to be 5.89%.

Consider `O=C(CO)N1CCC2(CC1)CC(=O)N(Cc1cc(F)cc(F)c1)C2`, for which the INHIBITION was 8.99%.

For the compound `O=C(c1ccccn1)N1C[C@H]2CC[C@@H](C1)N(C(=O)CCN1CCCC1)C2`, the INHIBITION was 50.3%.

For the compound `O=C(NC(CC(F)(F)F)c1ccc(Cl)cc1)c1nc(=O)[nH][nH]1` (stereo not given), the INHIBITION was determined as -7.17%.

With `CC(C)c1ncncc1C(=O)NCCN1CCCCCC1`, the INHIBITION amounted to 35.4%.

With `O=C(Nc1ccc(-c2cnc(NCCO)nc2)cc1)[C@@H]1CCCCN1`, the INHIBITION is 23.4%.

Regarding `CCn1cc(NC(=O)NCc2ccc(CN3CCOCC3)cc2)cn1`, the INHIBITION is reported as 30.2%.

Turning to `O=C(NCCN1CCOCC1)N(CCCO)C1CCCc2ccccc21` (stereo not given), the INHIBITION is given as 18.3%.

Regarding `Cc1cnc(N2CCC3(CC(=O)N(Cc4csc(C)n4)C3)C2)nc1` (stereo not given), the INHIBITION came to 54.7%.

Consider `Cn1ccnc1CN1CCc2onc(COCC3CC3)c2C1`, for which the INHIBITION is listed as 19.6%.

In the case of `CN(C(=O)c1ccccc1Cl)C1CCN(c2ccccn2)CC1`, the INHIBITION was 28.6%.

In the case of `Cc1ccc(CN2CCN(C3CCC3)CC2CCO)o1` (stereo not given), the INHIBITION turned out to be 46.6%.

As to `CCN(CC)C(=O)CN1CCc2nc(C3CCNCC3)nc(NC)c2C1`, the INHIBITION is given as 23.9%.

Consider `COCCN1C[C@@H]2CC[C@H]1CN(C(=O)CCc1n[nH]c(C)c1C)C2`, for which the INHIBITION is reported as -4.92%.

On to `NC(=O)C1CN(C(=O)Nc2cc(Cl)cc(Cl)c2)CCO1` (stereo not given), for which the INHIBITION was 88.4%.

For `CCCc1cc(CNC2CCN(c3cc(C(C)C)nc(C)n3)CC2)on1`, the INHIBITION came to 61.3%.

For `Cc1nnc(CN(C)S(=O)(=O)c2ccc(Br)cc2Cl)n1C`, the INHIBITION was 33.1%.

On to `COCCC(=O)NCC1CCC(C(c2ccccn2)N(C)C)CC1` (stereo not given), for which the INHIBITION was 3.48%.

Take `Cc1ccc(S(=O)(=O)N2CCC(S(=O)(=O)c3nncn3C)CC2)cc1C`: the INHIBITION turned out to be -0.554%.

With `Cc1ccc(N2C[C@@H]3CN(Cc4csc(C)n4)CCO[C@@H]3C2)nn1`, the INHIBITION is given as 42.6%.

On to `O=C(c1ccncc1)N1C[C@H]2CC[C@@H](C1)N(C(=O)N1CCOCC1)C2`, for which the INHIBITION is -20.6%.

With `Cc1cccc(C(C(=O)NC(C)(C)CN2CCCC2)N(C)C)c1` (stereo not given), the INHIBITION worked out at -13.2%.

As to `N#Cc1cccc(OCCN2CCCC2C(=O)N2CCSCC2)c1` (stereo not given), the INHIBITION is 55.3%.

Consider `CCn1cc(S(=O)(=O)NCC(c2ccccc2)N2CCOCC2)c(C)n1` (stereo not given), for which the INHIBITION was 8.335%.
